# Screening results from PubChem BioAssay.
# D2 PAM-1: positive allosteric modulators of human D2 dopamine receptor | P14416 | HEK293 T-REx D2, calcium flux, EC20 dopamine potentiation | potentiation, % at 10 µM | 340,000 compounds, 0.34% hits;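 active means potentiation over 3 SD above the plate norm, cut at about 30% in these data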; further: 0% is about no effect
# Target sequence (P14416 whole entry, looked up): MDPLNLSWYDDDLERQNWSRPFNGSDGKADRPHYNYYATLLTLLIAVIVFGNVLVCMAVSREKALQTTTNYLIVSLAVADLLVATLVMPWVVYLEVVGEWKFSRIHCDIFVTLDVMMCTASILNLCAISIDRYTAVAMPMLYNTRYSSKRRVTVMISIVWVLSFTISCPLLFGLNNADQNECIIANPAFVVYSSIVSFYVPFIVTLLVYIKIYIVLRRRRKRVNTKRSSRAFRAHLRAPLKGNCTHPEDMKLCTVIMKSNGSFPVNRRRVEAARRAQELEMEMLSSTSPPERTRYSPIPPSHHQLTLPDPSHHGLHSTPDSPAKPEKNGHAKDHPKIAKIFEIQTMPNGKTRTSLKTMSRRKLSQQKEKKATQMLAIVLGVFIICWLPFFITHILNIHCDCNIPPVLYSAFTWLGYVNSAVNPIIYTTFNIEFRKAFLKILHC
#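 Using a no-wash calcium dye in inducible, force-coupled HEK293 Trex cells expressing D2, we tracked fluorescence each second for 180 s after compound, then for 180 s after EC20 dopamine to detect augmented signalling.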
# D2 ag-1: human D2 receptor agonism in beta-arrestin assay; AID 624465; DiscoveRx PathHunter D2 beta-arrestin, luminescence, 90 min; 100% = 57 uM dopamine signal; 360,000 compounds, 0.084% hits; activation, % (concentration not given with the values); in the data active means activation above about 40%; inconclusive means between about 15% and that limit
#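 DiscoveRx PathHunter D2 beta-arrestin cells (2,100/well) attached overnight, then compound-stimulated 90 min at 37 C in HBSS/10 mM HEPES/0.1% Tween-20 buffer; beta-galactosidase complementation read by luminescence after 1 h at ambient temperature. Dopamine 57 uM final (EC100) as control.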
# D2 antag: D2 dopamine receptor (human) antagonism. 340,000 compounds, 2% hits. inhibition, % at 10 µM. AID 485344. P14416. HEK293 TREx D2 cells, calcium flux, dopamine EC80; in the data active means inhibition above about 30%; inactive means below that, where a call was filed; further: 0% is about no effect
#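 Cells plated overnight at 30 C with tetracycline; no-wash calcium dye, 30–90 min RT; 10 s baseline; compound pinned; 180 s read; EC80 dopamine added; another 180 s read.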
# D2 PAM-2: potentiates the human D2 dopamine receptor allosterically. P14416. DiscoveRx D2 beta-arrestin cells, luminescence, 90 min; 100% = 57 uM dopamine signal. potentiation, % (concentration not given with the values). 360,000 compounds, 0.23% hits; in the data active means potentiation above about 50%; inconclusive means mostly about 30% to 49%
#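 PathHunter beta-arrestin assay in DiscoveRx D2 cells. Compounds were added with an EC20 of dopamine (50 nM final) for 90 min at 37 deg C. Luminescence was read 1 h after detection reagent, with 57 uM dopamine as the EC100 control.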
# D2 ag-2: D2 dopamine receptor (human) agonism; 340,000 compounds, 0.53% hits; P14416; HEK293 T-REx D2 cells, calcium flux agonist mode; activation, % at 2 µM;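 active means activation over 3 SD above normal in the single-dose calcium agonist read, cut at about 30% in these data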; further: 0% is about no effect
#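 Calcium-flux readout, 1 cycle/sec over 180 s following compound pin transfer, in inducible HEK293 Trex D2 cells (force-coupled); dopamine controls included. Positive calcium responses during this window marked compounds as potential agonists.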
# D3 arrestin ag: confirmation of human D3 dopamine receptor agonists, beta-arrestin; shares compounds with D2 ag-2; DiscoveRx D3 beta-arrestin cells, luminescence, 90 min; Potency, µM (highest dose often 76.9 µM), for inactives: top-dose activation, most hits filed as activators; 2,300 compounds, 4% hits;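 further: potency means the concentration at half of the fitted maximal effect; 100% = dopamine control response; nearly all actives have a fitted effect of over 70% in size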
# D2 ag-3: activates human D2 dopamine receptor in D3 counterscreen. shares compounds with D2 ag-2. DiscoveRx PathHunter D2 beta-arrestin, luminescence, 90 min; response scale: percent relative to full dopamine signal. Potency, µM (series often up to 76.9 µM), without a hit: at the highest dose activation, actives largely listed as activators. 2,300 compounds, 5.9% hits. AID 720507; further: potency means the concentration at half of the fitted maximal effect; % of control where 0% means no effect; nearly all actives have a fitted effect of over 70% in size
# Active calls of the source: *; u = inconclusive; x = not tested or not shown. Only some compounds are listed: those with a hit (about 2.4% of all), similar ones and a draw of the others. Unless noted, the call rests on the fitted dose curve; in most records, active means well fitted activation curve with a large enough effect; inconclusive means small, poorly fitted or top-dose-only effect; inactive means flat fitted curve, though single readings scatter.
SMILES,D2 PAM-1,D2 ag-1,D2 antag,D2 PAM-2,D2 ag-2,D3 arrestin ag,D2 ag-3
CC(C)(CNS(=O)(=O)c1cccs1)N1CCOCC1,x,-3.2,x,-1.4,x,x,x
CCOc1cccc(-c2c(C(=O)N/N=C/c3sccc3C)nnn2-c2nonc2N)c1,5.1,2.1,2.9,-5.9,0.8,x,x
COc1cccc(N(CC(=O)N2CCC(C)CC2)S(=O)(=O)c2ccc(C)cc2)c1,7.9,x,x,x,-3.2,x,x
COc1ccc(NC(=O)NCc2ccncc2)c(OC)c1,-4.7,-0.5,6.2,-31.6,-1.0,x,x
CCc1ccc2ncc3c(-c4ccccc4)nn(-c4ccccc4)c3c2c1,15.1,x,x,x,-0.6,x,x
CCOC(=O)c1cc(S(=O)(=O)N2CCN(c3ccc(F)cc3)CC2)[nH]n1,-1.6,x,x,x,0.8,x,x
O=C(c1ccccc1)N1CCN(Cc2ccc3c(c2)OCO3)CC1,-32.4,-0.3,7.6,-24.6,16.5,x,x
COc1cccc(CC(=O)OCC(=O)N(C)CC(=O)Nc2ccccc2Cl)c1,-3.9,-5.0,5.9,-10.7,-0.3,-8.9%,0.0%
CCC(CC)C(=O)N(C)c1c(C)nc2c(OCc3ccc(F)c(F)c3)cccn12,x,-2.4,x,-7.7,x,x,x
CC(OC(=O)/C=C/c1ccco1)C(=O)NC1CCCCC1C (configuration not stated),10.7,-1.2,4.6,-1.2,-0.2,-2.1%,-3.5%
COc1cccc(CN2CCC(C(=O)N3CCN(c4ccccc4F)CC3)CC2)c1OC,8.6,3.5,-13.6,-8.2,26.8,1.8%,7.9%
O=[N+]([O-])c1cc(Br)c2nsnc2c1N1CCOCC1,4.2,-0.1,23.1,-4.1,26.1,-2.4%,1.5%
Cc1cc(C)cc(OC2CCCCC2NS(=O)(=O)c2ccccc2)c1 (configuration not stated),-11.5,-4.4,36.2*,-9.5,1.7,-3.3%,-3.8%
Cc1ccccc1CC(=O)N1CCCc2ccccc21,2.5,-3.6,-1.3,-1.4,-0.1,x,x
CC(C)(C)NC(=O)C1(C)CCC(=O)N1C1CCN(Cc2ccccc2)CC1 (configuration not stated),x,-4.3,x,-7.5,x,x,x
OC(COC(c1ccc(Cl)cc1)c1ccc(Cl)cc1)CN1CCN(c2ccccn2)CC1 (configuration not stated),-19.8,-1.4,-4.1,-17.0,41.8*,-6.8%,6.2%
O=C(NNC(=O)C1CCN(S(=O)(=O)c2cccc(C(F)(F)F)c2)CC1)C1CC1,-3.4,0.5,3.8,3.0,-0.1,x,x
CCCc1ccc(OCC(O)CN2CCN(c3ccccc3)CC2)cc1 (configuration not stated),-26.2,u,68.7*,-6.7,61.5*,-5.5%,u
COc1ccc(-c2cc(C)no2)cc1S(=O)(=O)NCCCN1CCN(c2ccccc2)CC1,-31.0,7.4,80.1*,-6.2,78.1*,23.5%,u
COc1cccc(Cn2cnc3c(N)c(C)c(C)cc32)c1,-1.9,-1.7,-7.9,-0.8,1.9,x,x
COc1cccc(CN2CCN(C(=O)c3ccco3)CC2)c1,-16.7,69.7*,81.9*,u,84.2*,78.4%,8.91µM*
CC1CC(C)(C)CC2(C1)NC(=O)N(CC(=O)Nc1cc(C(F)(F)F)ccc1N1CCCCC1)C2=O (configuration not stated),x,5.6,x,-1.9,x,x,x
OC(COc1cccc2ccccc12)CN1CCN(c2ccccc2)CC1 (configuration not stated),-22.6,5.7,65.0*,-0.2,55.8*,u,23.3%
O=c1[nH]cnc2sc3c(c12)CCN(Cc1ccccc1)C3,-15.2,u,18.1,7.8,62.4*,0.6%,0.5%
CCCCc1ccc(N/C(N)=N/c2nc(C)cc(C)n2)cc1,-13.6,u,43.3*,-4.2,55.8*,u,u
SMILES,D2 PAM-1,D2 ag-1,D2 antag,D2 PAM-2,D2 ag-2,D3 arrestin ag,D2 ag-3
Cc1ccc2nc(NC(=O)CSc3nccn3Cc3ccc(F)cc3)sc2c1,13.5,x,x,x,0.8,x,x
O=C(Nc1nnc(SCCC2OCCO2)s1)C1CC(=O)N(c2ccc(F)cc2)C1 (configuration not stated),-0.3,-1.1,5.7,7.4,-1.0,x,x
Cc1nn(S(=O)(=O)c2ccc(C(C)C)cc2)c(C)c1S(=O)(=O)N1CCCCC1,-5.2,x,x,x,0.2,x,x
N#C/C(=C\c1c(N2CCCCCC2)nc2ccccn2c1=O)C(=O)NC1CCS(=O)(=O)C1 (configuration not stated),-9.7,-0.2,-6.2,-18.6,0.3,x,x
CCc1cc(C(=O)Nc2sc(C)c(CC)c2C#N)no1,6.3,x,x,x,0.0,x,x
COc1cccc(CNC(=O)CCC2CCCN(C(=O)c3cc(C)on3)C2)c1 (configuration not stated),-1.8,-1.9,14.9,-4.4,0.2,x,x
CCC1=C(c2ccc(C)cc2)S(=O)(=O)N=C1N1CCC(C(=O)NCCc2cccc(OC)c2)CC1,1.8,x,x,x,-0.3,x,x
Cc1ccccc1-c1cnc(C(O)c2c(C)ccc3ccccc23)[nH]1 (configuration not stated),x,-1.1,x,-12.9,x,x,x
O=C1C=C(c2ccccc2)C[C@@H](c2ccc(Cl)cc2)C1,4.5,5.1,11.2,-4.7,0.9,-7.6%,-1.8%
CCOC(=O)C1(Cc2cccc(OC)c2)CCN(Cc2cnc(SC)nc2)CC1,-18.6,-2.2,92.7*,2.6,59.0*,-0.2%,u
O=C(CSc1ccc(Br)cc1)Nc1cccc(S(=O)(=O)N2CCOCC2)c1,-7.7,0.6,13.6,5.3,0.0,x,x
Cc1ccc(S(=O)(=O)Nc2ccc(N3CCN(C)CC3)nc2)cc1,-14.4,-6.9,4.1,-21.0,-0.8,x,x
COc1ccccc1NC(=O)CC1Sc2ccc(C(F)(F)F)cc2NC1=O (configuration not stated),-1.9,x,x,x,-1.2,x,x
COc1ccc(-c2cn(Cc3ccc4c(c3)C(=O)c3ccccc3C4=O)nn2)cc1,-1.4,2.5,12.8,-0.6,1.3,39.8µM*,35.5µM*
OC(COc1c(F)cc(Br)cc1F)CN1CCN(c2ccc(F)cc2)CC1 (configuration not stated),-30.2,1.5,70.9*,-14.4,59.0*,u,u
N#C/C(=C/c1ccc(N2CCOCC2)o1)c1nc2ccccc2[nH]1,3.3,1.2,-15.8,-13.3,25.2,u,2.7%
Cn1c(=O)c2c(nc(N/N=C/c3cccs3)n2C)n(C)c1=O,6.5,2.0,-4.4,3.0,0.4,x,x
COc1cc(NC(=O)c2cc(-c3ccccc3)on2)cc(OC)c1OC,-3.4,-4.4,-0.7,-23.1,-0.7,x,x
